Source: PubChem BioAssay
The list is not random: actives were taken first. Their share in the collection is about 1.5%.
EBV gp42 inh = inhibitors of Epstein-Barr virus glycoprotein 42. actives 0.42% (n = 220,000). inhibition, % (tested at 21.74 µM). Fluorescence polarization binding assay, mP read-out; in the data active = inhibition above about 50%
MCL1 BIM primary = disrupts human MCL1 binding to BIM-BH3 peptide. GST-MCL1 / FITC-Bim-BH3 fluorescence polarization. actives 0.68% (n = 320,000). inhibition, % at 10.9 µM. Q07820;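 active = inhibition above the mean inhibition of all tested compounds plus 3 SD, set per campaign, cut at about 40% in these data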;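 also: 0% = DMSO wells and 100% = unlabeled Bim-BH3 peptide control; higher means more loss of mP so more displacement of Bim peptide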
E coli Lon inh = inhibits E. coli Lon protease; purified E. coli Lon protease, fluorescence polarization; inhibition, % at 7.94 µM; P0A9M0; actives 0.42% (n = 360,000); in the data active = inhibition above about 13%, passing the limit was not always enough;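 also: 0% = enzyme with probe and DMSO and 100% = no enzyme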
Target sequence (P0A9M0 whole entry, looked up): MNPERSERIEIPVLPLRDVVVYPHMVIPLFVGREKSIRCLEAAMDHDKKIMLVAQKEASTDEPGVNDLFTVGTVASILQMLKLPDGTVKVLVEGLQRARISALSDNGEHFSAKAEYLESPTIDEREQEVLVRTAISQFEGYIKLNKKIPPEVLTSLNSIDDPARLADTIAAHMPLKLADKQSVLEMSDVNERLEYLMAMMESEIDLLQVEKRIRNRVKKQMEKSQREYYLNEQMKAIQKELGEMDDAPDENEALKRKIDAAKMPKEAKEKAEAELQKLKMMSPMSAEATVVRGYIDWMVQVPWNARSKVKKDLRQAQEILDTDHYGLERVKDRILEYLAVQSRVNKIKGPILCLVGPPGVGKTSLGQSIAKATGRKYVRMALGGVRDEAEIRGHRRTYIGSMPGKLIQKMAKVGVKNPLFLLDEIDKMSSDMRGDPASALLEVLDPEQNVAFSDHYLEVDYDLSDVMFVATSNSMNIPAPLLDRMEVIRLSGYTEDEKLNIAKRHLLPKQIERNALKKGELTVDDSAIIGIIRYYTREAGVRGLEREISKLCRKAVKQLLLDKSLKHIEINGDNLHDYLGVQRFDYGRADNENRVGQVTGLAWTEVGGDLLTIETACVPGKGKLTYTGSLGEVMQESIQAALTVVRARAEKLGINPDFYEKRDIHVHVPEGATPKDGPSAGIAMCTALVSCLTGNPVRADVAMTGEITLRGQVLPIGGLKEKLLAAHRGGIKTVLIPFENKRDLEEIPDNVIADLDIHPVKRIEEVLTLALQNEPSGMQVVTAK
BCLXL inh = Bcl-xL (human) inhibition. actives 0.7% (n = 320,000). Q07817. inhibition, % at 10.9 µM. GST-Bcl-xL / FITC-Bim BH3 peptide fluorescence polarization;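 active = inhibition above the mean of all tested compounds plus 3 SD, cutoff set per campaign, cut at about 30% in these data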;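 also: 0% = DMSO wells and 100% = unlabeled Bim-BH3 peptide competitor; inhibitors lower millipolarization by displacing the labeled peptide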
GLD-1 TGE inh = GLD-1-TGE RNA interaction inhibition (C. elegans) | actives 0.44% (n = 320,000) | inhibition, % at 5.96 µM | Q17339 | purified GLD-1 + fluorescein TGE RNA, fluorescence polarization;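 active = percent inhibition above a per-plate cutoff, the plate mean of test compounds plus 3 SD, cut at about 30% in these data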;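 also: 0% = DMSO wells with GLD-1 and probe and 100% = wells lacking GLD-1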
MEX-5 binding = C. elegans MEX-5 TCR-2 RNA binding activity; MEX-5/FITC-TCR2 RNA binding, fluorescence polarization; active compounds read low; activity score (negative = inhibition of binding), % at 10 µM; actives 0.38% (n = 300,000); AID 1832;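 active = inhibition past about -25% in most replicates, and total fluorescence under double the plate's negative control median, limit read from the data; inconclusive = replicates evenly split on the limit, or fluorescence at least double controls; inactive = too little inhibition in most replicates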;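 also: 0% = DMSO and -100% = 5 µM competing unlabeled TCR2 RNA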
Bcl-xL conf = Bcl-xL (human) inhibition, MCL1 counter-screen confirmation; actives 54% (n = 1,700); AID 2166; shares compounds with MCL1 BIM primary; inhibition, % at 10.9 µM; GST-Bcl-xL / FITC-Bim BH3 peptide FP binding;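 active = inhibition above a cutoff equal to the mean inhibition of all tested compounds plus 3 SD, cut at about 30% in these data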;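 also: 0% = DMSO wells and 100% = unlabeled Bim BH3 control peptide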
MCL1 inh confirm = MCL1-BIM-BH3 interaction inhibition, confirmation; shares compounds with MCL1 BIM primary; GST-MCL1 / FITC-Bim-BH3 fluorescence polarization; inhibition, % at 10.9 µM; actives 61% (n = 1,700); AID 2168;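 active = inhibition above the average of all tested compounds plus 3 SD, cut at about 40% in these data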;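 also: 0% = DMSO wells and 100% = unlabeled Bim-BH3 control peptide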
GLD-1 TGE cf = GLD-1 TGE RNA interaction inhibition, confirmation; shares compounds with GLD-1 TGE inh; GLD-1/FL-TGE RNA fluorescence polarization, biochemical; inhibition, % at 5.96 µM; actives 10% (n = 550);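 active = average inhibition across triplicates above the hit cutoff set in the primary screen, cut at about 32% in these data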;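 also: 0% = GLD-1 with RNA probe and DMSO and 100% = wells lacking GLD-1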
* marks the source's active call; other numbers are inactive results; u = inconclusive; x = not tested or not shown; + = active, no number.

SMILES	EBV gp42 inh	MCL1 BIM primary	E coli Lon inh	BCLXL inh	GLD-1 TGE inh	MEX-5 binding	Bcl-xL conf	MCL1 inh confirm	GLD-1 TGE cf
CC(C)Cn1c(=O)c(C(=O)Nc2ccccc2S(N)(=O)=O)c(O)c2ccccc21	-9	1	7	-3	3	3	x	x	x
Cc1cccn2c(CN3CCCN(C=O)CC3)c(C(=O)N(C)CCc3ccccc3)nc12	-12	11	5	5	1	-5	x	x	x
Cc1ccc(-c2nn(CCC(=O)Nc3cccnc3)c(=O)c3ccccc23)cc1	-15	85*	0	82*	61*	0	73*	97*	-3
C[C@H](CO)N1C[C@H](C)[C@@H](CN(C)S(=O)(=O)c2cn(C)cn2)OCc2cn(nn2)CCCC1=O	x	x	-4	x	x	x	x	x	x
COC(=O)c1ccc(-c2nc(CN3CCCN(C(=O)c4ccco4)CC3)c(C)o2)cc1	x	1	2	2	6	-4	x	x	x
COc1cc(C(=O)NC(C)Cc2ccccn2)ccc1OC1CCN(C(C)=O)CC1 (centres undefined)	x	x	-2	x	x	0	x	x	x
CN1CCc2c(sc3c2C(=O)NC(/C=C\c2ccccc2)N3)C1 (centres undefined)	-8	11	-80	16	4	-8	x	x	x
CC(C)Oc1ccc(S(=O)(=O)N2CCOCC2)cc1NC(=O)Cc1cccs1	x	2	1	-2	-2	-2	x	x	x
CCOC(=O)C1=C(C)NC(C)=C(C(=O)OCC)C1C(=O)OCC(N)=O	-6	110*	-2	77*	57*	2	5	8	-7
NS(=O)(=O)c1cccc(NC(=O)CN2CCc3ccccc32)c1	2	77*	-1	63*	47*	1	6	0	-4
NC(=O)/C(=C/c1ccco1)C(N)=S	-5	116*	3	86*	50*	-1	21	18	-5
Cc1ccc(CNC(=O)c2cc(C3CC3)nc3c2cnn3C(C)C)cc1	x	-6	-2	0	2	x	x	x	x
CCCCn1c(N)c(N(CC)C(=O)C2CCC2)c(=O)[nH]c1=O	x	-15	-3	-11	7	x	x	x	x
N#CC(c1nc2ccccc2nc1N1CCCC1)S(=O)(=O)c1ccccc1 (centres undefined)	102*	70*	-2	66*	40*	-3	75*	76*	27
Cc1ccc(/C=N/n2cnc3sc(-c4ccccc4)cc3c2=O)o1	-7	67*	1	124*	65*	-5	8	12	-2
COc1ccccc1CNCC(=O)Nc1ccc(N(C)C)cc1	x	86*	3	71*	50*	-5	61*	61*	-2
Cc1nn2c(N)csc2nc1=O	13	58*	x	57*	34*	-25	51*	59*	20
NNC(=O)c1ccc(COc2cccc3cccnc23)cc1	-19	7	13	6	1	-1	x	x	x
O=c1c2ccccc2oc2cc(OCc3cccc(F)c3)cc(O)c12	x	x	0	x	x	1	x	x	x
CCN(CC)C(=O)C1=C(C)NC(=O)NC1c1ccccc1F (centres undefined)	10	66*	x	51*	40*	-10	23	27	6
CCOC(=O)[C@H]1[C@H]2COc3cc(OC)ccc3[C@@H]2N2C(=O)[C@@H](CO)NC(=O)[C@@]12C	x	x	x	x	4	x	x	x	x
COc1ccccc1C1C2=C(CCCC2=O)N(CC(=O)O)C2=C1C(=O)CCC2	x	47*	2	48*	58*	-4	9	12	-1
CNc1nnc(Sc2ncccc2[N+](=O)[O-])s1	-8	62*	4	64*	40*	-2	6	-1	-2
Nn1c(C2CCC2)nc2cc(Cl)ccc2c1=O	x	4	1	7	10	-1	x	x	x
CSc1nc(NCCN(C)C)c2sc3nc(-c4ccco4)c4c(c3c2n1)CCC4	x	x	7	x	x	x	x	x	x
SMILES	EBV gp42 inh	MCL1 BIM primary	E coli Lon inh	BCLXL inh	GLD-1 TGE inh	MEX-5 binding	Bcl-xL conf	MCL1 inh confirm	GLD-1 TGE cf
CC(=O)N1CC2(CC(c3ccc(Cl)cc3Cl)=NO2)CN1c1cccc(Cl)c1 (centres undefined)	x	x	-3	x	x	x	x	x	x
CC(=O)C1=C(C)OC(N)=C(C#N)C1c1ccco1 (centres undefined)	-6	59*	7	60*	39*	-14	20	16	3
COc1ccc(S(=O)(=O)C(C#N)c2nc3ccccc3nc2N2CCCCC2)cc1 (centres undefined)	5	79*	-1	68*	69*	-3	19	20	-2
O=C(CSC1=Nc2ccccc2C2=NC(CC(=O)NC3CCCCC3)C(=O)N12)NCc1ccco1 (centres undefined)	-14	63*	11	61*	35*	-13	46*	56*	29
COc1ccc(CN2CC[C@H]3C=CCc4cccc(c43)C2)cc1	x	87*	-3	72*	60*	x	19	16	1
Cc1cccn2c(=O)c3cc(C#N)c(=NC(=O)c4cccs4)n(CCCOC(C)C)c3nc12	-4	74*	3	71*	57*	-45*	21	28	28
O=C1c2ccccc2C(c2nnnn2Cc2ccccc2)N1CCCN1CCOCC1 (centres undefined)	x	x	-6	x	x	x	x	x	x
CC(C)(C)CC(C)(C)NC(=S)Nc1ccc2nc(-c3ccccn3)c(-c3ccccn3)nc2c1	-5	7	-35	21	11	7	x	x	x
CSc1c(C#N)c(N)nc2sc(C(=O)c3ccccc3)c(N)c12	12	58*	11	51*	33*	u	71*	87*	21
CC(C)c1ccc(N2C(=O)/C(=C/N(C)C)SC2=S)cc1	-2	+	-18	+	74*	-19	+	+	-6
CCCn1c(/N=C/c2c[nH]c3ccccc23)nc2ccccc21	5	83*	2	80*	40*	1	10	4	1
Cc1cccn2c(=O)c3cc(C#N)c(=NC(=O)c4ccncc4)n(CCCOC(C)C)c3nc12	37	87*	-3	73*	44*	32	43*	48*	28
CN(C(=O)CN1C(=O)c2cccc(N)c2C1=O)C1CCCCC1	x	73*	22	61*	45*	x	56*	77*	49*
C[C@@H]1CN(c2c(F)c(N)c3c(=O)c(C(=O)O)cn(C4CC4)c3c2F)C[C@H](C)N1	-6	x	x	x	x	x	x	x	x
Cc1c(NC(=S)NC(=O)C2CCCCC2)c(=O)n(-c2ccccc2)n1C	-4	8	5	2	3	1	x	x	x
